About 7,900 targets were measured; listed, in parts, are those with a hit and a random draw of the rest. About 0.6% of all pairs of compound and target were hits.
compound: Cn1cc(-c2ccc3c(c2)CCN3C(=O)Cc2cccc(C(F)(F)F)c2)c2c(N)ncnc21; assay: log2 fold change, soluble protein after heating vs DMSO (PISA); higher = thermal stabilisation; K562 cells, 10 uM, 30 min; active = over 0.2 and 3.5 SD of the protein, either way, in both replicates (recomputed)
Summary of the method: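 K562 cells (2×10^6 cells/mL) were treated with 10 μM compound for 30 min, and aliquots were heated for 3 min over 48°C-58°C. Pooled aliquots were extracted in PBS with 0.5% NP-40 at 4°C, and the supernatant after 21,000xg for 90 min was measured by TMTpro 16plex LC-MS/MS with channel sums equalised. Reported thermal stability, relative to control samples and from duplicates, is a log2 fold change.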

Chain of UniProt Q16763 (Q16763 whole entry, looked up): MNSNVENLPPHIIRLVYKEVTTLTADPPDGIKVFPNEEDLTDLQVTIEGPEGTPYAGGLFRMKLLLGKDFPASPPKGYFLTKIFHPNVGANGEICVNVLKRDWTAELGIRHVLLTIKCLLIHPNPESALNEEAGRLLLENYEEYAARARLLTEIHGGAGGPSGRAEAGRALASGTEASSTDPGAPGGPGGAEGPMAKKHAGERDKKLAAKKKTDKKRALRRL
Chain of UniProt Q8N3P4 (Q8N3P4 whole entry, looked up): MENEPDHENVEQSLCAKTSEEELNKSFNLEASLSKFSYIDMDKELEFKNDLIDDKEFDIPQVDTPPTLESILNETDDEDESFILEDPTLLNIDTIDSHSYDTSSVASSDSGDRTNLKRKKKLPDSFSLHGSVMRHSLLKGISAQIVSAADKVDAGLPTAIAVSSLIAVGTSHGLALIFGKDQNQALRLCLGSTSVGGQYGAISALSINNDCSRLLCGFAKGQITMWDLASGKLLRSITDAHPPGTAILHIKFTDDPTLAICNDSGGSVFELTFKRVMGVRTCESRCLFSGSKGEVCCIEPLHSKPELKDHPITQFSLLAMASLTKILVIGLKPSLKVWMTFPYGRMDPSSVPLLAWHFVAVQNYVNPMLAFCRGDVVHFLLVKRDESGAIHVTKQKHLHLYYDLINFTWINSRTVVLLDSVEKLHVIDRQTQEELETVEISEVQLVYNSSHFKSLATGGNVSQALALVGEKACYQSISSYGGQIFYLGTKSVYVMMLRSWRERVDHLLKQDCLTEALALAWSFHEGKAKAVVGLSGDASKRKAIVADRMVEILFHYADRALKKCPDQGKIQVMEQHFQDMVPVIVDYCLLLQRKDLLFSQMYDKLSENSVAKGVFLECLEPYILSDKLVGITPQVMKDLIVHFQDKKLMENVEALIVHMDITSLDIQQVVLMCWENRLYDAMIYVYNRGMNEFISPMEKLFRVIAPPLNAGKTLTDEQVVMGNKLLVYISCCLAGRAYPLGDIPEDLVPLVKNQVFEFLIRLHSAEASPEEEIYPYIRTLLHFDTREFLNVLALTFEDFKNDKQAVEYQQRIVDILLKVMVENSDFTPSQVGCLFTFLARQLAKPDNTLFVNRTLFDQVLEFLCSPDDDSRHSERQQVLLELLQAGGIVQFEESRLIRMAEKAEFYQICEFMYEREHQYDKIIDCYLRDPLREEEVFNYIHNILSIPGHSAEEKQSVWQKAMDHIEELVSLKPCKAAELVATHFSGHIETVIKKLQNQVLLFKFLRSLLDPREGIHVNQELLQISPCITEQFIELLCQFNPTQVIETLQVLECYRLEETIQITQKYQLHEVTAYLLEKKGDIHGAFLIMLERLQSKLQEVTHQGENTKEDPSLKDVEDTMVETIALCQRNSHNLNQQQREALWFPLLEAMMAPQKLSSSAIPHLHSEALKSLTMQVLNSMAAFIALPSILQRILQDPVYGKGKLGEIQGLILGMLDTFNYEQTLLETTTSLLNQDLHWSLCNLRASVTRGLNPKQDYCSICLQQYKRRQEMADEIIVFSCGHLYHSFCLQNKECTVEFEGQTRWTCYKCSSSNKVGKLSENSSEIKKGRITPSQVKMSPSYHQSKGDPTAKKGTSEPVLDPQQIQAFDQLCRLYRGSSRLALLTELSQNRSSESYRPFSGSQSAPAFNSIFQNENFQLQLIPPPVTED
Chain of UniProt Q9UEU0 (Q9UEU0 whole entry, looked up): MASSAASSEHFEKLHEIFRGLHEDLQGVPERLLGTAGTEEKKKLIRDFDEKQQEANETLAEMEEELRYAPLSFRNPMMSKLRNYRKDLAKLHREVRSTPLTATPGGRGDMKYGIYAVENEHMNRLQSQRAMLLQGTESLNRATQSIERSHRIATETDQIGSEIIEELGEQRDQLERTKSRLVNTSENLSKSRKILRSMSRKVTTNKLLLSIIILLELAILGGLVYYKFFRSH
Chain of UniProt O94874 (O94874 whole entry, looked up): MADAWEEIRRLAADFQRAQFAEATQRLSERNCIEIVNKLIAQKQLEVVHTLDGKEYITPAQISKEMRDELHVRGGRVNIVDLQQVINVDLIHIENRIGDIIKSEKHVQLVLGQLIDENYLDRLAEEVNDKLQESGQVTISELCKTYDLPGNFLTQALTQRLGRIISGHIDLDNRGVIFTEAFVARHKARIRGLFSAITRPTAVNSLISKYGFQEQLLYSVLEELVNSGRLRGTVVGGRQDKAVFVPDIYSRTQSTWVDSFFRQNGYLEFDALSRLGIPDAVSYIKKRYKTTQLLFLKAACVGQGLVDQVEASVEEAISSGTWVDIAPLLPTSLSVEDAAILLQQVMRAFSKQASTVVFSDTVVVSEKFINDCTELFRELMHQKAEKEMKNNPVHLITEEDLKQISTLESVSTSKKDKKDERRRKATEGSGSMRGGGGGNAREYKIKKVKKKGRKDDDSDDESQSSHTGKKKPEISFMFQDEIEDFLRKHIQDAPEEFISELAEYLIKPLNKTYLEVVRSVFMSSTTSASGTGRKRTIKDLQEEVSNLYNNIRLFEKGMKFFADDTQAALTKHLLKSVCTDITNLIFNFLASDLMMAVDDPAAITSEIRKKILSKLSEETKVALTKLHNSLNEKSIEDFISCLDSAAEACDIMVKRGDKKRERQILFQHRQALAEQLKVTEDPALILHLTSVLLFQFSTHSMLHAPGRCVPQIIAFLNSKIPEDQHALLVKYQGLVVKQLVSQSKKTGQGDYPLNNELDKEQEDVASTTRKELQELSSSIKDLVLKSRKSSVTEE
Chain of UniProt Q9BVJ6 (Q9BVJ6 whole entry, looked up): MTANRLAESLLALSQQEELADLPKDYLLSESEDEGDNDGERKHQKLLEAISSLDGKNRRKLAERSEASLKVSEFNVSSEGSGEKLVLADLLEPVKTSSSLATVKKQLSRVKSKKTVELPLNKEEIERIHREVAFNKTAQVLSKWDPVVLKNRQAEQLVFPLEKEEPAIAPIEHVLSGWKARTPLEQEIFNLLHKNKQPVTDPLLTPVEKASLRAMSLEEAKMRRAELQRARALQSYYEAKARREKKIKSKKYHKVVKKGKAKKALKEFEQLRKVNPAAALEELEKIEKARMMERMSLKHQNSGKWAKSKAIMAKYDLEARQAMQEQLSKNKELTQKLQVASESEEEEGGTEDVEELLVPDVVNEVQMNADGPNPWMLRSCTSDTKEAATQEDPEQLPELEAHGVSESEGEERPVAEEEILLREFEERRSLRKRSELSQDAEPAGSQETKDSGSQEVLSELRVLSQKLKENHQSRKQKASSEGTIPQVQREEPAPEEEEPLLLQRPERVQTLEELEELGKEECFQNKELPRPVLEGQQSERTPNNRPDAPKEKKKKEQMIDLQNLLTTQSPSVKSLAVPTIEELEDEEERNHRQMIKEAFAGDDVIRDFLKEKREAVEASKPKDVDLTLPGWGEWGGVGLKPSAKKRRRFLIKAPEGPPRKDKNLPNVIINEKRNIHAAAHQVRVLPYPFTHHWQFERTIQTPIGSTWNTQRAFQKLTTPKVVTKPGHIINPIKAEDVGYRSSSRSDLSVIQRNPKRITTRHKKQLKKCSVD
Chain of UniProt Q7Z6J8 (Q7Z6J8 whole entry, looked up): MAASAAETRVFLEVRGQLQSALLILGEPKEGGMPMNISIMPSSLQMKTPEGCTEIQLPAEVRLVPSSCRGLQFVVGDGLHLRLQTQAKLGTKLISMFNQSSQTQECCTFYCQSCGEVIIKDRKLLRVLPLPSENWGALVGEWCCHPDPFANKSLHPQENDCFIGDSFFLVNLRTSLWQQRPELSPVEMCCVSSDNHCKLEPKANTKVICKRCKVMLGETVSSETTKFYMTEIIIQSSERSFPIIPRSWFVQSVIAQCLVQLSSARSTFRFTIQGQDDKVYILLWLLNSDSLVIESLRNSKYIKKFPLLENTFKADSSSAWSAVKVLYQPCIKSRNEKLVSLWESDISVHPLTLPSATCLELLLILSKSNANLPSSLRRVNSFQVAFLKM
Chain of UniProt P68366 (P68366 whole entry, looked up): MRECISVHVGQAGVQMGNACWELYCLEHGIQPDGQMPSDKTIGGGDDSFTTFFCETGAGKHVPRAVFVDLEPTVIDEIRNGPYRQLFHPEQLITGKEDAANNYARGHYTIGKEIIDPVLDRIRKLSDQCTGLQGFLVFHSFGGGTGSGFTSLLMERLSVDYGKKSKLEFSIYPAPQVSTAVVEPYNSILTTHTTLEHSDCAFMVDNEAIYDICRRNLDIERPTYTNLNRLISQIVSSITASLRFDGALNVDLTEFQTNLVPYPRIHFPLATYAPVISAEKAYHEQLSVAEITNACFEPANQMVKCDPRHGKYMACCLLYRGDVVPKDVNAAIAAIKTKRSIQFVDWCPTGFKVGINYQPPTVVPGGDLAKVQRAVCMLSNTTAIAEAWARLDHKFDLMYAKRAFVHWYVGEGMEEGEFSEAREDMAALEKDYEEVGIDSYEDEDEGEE
Chain of UniProt Q8N1B4 (Q8N1B4 whole entry, looked up): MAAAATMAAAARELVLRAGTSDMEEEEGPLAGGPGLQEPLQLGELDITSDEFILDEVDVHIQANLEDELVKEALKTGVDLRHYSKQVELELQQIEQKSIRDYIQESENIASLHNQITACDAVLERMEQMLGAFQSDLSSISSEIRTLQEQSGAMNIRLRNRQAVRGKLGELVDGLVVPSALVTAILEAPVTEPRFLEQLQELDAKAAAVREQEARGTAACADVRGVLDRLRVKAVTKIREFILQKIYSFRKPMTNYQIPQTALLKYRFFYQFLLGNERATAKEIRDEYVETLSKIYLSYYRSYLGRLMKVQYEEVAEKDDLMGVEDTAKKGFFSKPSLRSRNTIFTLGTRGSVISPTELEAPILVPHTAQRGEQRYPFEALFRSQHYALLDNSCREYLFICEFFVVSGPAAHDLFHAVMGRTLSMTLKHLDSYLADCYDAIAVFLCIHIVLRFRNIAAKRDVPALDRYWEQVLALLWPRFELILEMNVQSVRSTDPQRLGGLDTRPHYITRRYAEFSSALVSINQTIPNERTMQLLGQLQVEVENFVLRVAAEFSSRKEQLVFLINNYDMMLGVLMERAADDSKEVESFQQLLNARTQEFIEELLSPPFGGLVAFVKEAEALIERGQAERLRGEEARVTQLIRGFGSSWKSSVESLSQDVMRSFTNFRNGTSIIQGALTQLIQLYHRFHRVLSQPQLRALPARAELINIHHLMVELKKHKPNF

log2 fold change, inactive:
TMEM8A (UniProt Q9HCN3) -0.046
UBAP2L isoform 1 (UniProt Q14157) 0.064
UBE4A isoform 2 (UniProt Q14139) -0.183
XPNPEP1 isoform 3 (UniProt Q9NQW7) 0.084
UTP14A (UniProt Q9BVJ6) -0.285
VAMP7 (UniProt P51809) 0.017
WDR4 (UniProt P57081) 0.068
TOP2A isoform 4 (UniProt P11388) -0.29
UBA1 (UniProt P22314) 0.027
WDHD1 (UniProt O75717) 0.03
WDR61 (UniProt Q9GZS3) 0.023
VTI1A (UniProt Q96AJ9) -0.001
VPS8 (UniProt Q8N3P4) -0.018
USO1 isoform 2 (UniProt O60763) -0.017
TSFM (UniProt P43897) 0.033
TMEM9 (UniProt Q9P0T7) 0.057
UBAP1 isoform 4 (UniProt Q9NZ09) 0.015
VPS50 (UniProt Q96JG6) -0.019
UNC119B (UniProt A6NIH7) 0.428
XPO6 (UniProt Q96QU8) -0.001
TUBA4A (UniProt P68366) 0.047
TRMT10C (UniProt Q7L0Y3) 0.046
TMEM120A (UniProt Q9BXJ8) 0.053
UBXN10 (UniProt Q96LJ8) -0.075
TNPO1 (UniProt Q92973) -0.034
UFL1 (UniProt O94874) -0.013
VTI1B (UniProt Q9UEU0) 0
VKORC1 (UniProt Q9BQB6) 0.105
VPS52 (UniProt Q8N1B4) 0.001
UBE3D (UniProt Q7Z6J8) 0.003
VPS33B (UniProt Q9H267) 0.017
USP48 isoform 8 (UniProt Q86UV5) -0.041
UBE2S (UniProt Q16763) -0.002
TMTC3 (UniProt Q6ZXV5) -0.051

From the supplement of paper PMC10849652
